TGFb inhibitor = inhibitors of TGF-b signaling. HepG2 CAGA-GFP TGF-b/SMAD3 reporter, GFP fluorescence, 18 h; TGF-beta stimulated, 500 pg/mL final. AID 588855. Potency, µM (doses to about 46.1 µM), for the others: at the highest dose activity, negative = inhibition, hits mostly inhibitors. 1.2% of 410,000 active; further: potency means the concentration at half of the fitted maximal effect; on the % scale 0 is the no-effect control and ±100 the full control effect; nearly all actives have a fitted effect of over 65% in size
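HEPG2 CAGA-GFP, 1000 cells/well; 2 h settle, 37 C; cpd via pin tool; TGF-b 500 pg/mL final; 18 h, 37 C; GFP imaging ex488/em500-530; %Activity normalised to -TGF-b and +DMSO controls; CRC fit, curve class.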
HepG2 tox = HepG2 cytotoxicity, counter-screen for TGF-b inhibitors; HepG2 CAGA-GFP viability, ATP luminescence, 18 h; Potency, µM (series often up to 46.1 µM), inactives show top-dose activity change, negative = cytotoxicity, hits mostly cytotoxic; 0.76% of 410,000 active; AID 588856; further: potency means the concentration at half of the fitted maximal effect
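HepG2 CAGA-GFP cells (1000/well, DMEM with 1% FBS) received compound, then TGF-beta at 500 pg/mL final, and were incubated 18 hours at 37 degrees C. Viability was read by CellTiter-Glo luminescence. Media-only wells were set as complete cell-killing and DMSO as no toxicity.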
HT1080NT lethal = kills 2HG-producing HT-1080-NT fibrosarcoma cells; HT-1080-NT fibrosarcoma viability, CellTiter-Glo ATP luminescence, 48 h; Potency, µM (series often up to 46.1 µM), without a hit: at the top dose activity, negative = less viability, most hits filed as cytotoxic; 1.6% of 360,000 active; AID 686970;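 further: NT is the 2HG producing partner of a matched IDH1 knockdown line; potency means the concentration at half of the fitted maximal effect; 0% = DMSO-treated cells and -100% = media-only wells without cells; nearly all actives have a fitted effect of over 55% in size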
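Read-out is CellTiter-Glo luminescence after 10 minutes at room temperature, following 48 hours' compound treatment of HT-1080-NT cells (750 cells/well, RPMI, 5% FBS, 37 degrees C).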
Giardia killer = kills Giardia lamblia | AID 540267 | activity change, % at 7.66 µM, hits read low | Giardia lamblia trophozoite viability | 0.15% of 340,000 active; in the data active means activity change below about -80%; inconclusive means between about -30% and that limit;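 further: parasites exposed to compound for two days anaerobically before the ATP read; on the % scale 0 is the no-effect control and ±100 the full control effect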
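Trophozoites 100 cells/well + cpd; 48 hrs, 37 deg C, anaerobic. ATPLite 1-Step added, 15-30 min RT, luminescence read (ATP-based viability).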
HT1080 IDH1KD tx = kills HT-1080 cells with IDH1 knockdown. Potency, µM (titrated, usually from 46.1 µM), without a hit: at the highest dose activity, negative = toxicity, actives largely listed as cytotoxic. HT-1080 IDH1 knockdown viability, ATP luminescence, 48 h. 2% of 360,000 active. AID 686971;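 further: potency means the concentration at half of the fitted maximal effect; 0% = DMSO wells and -100% = cell-free medium wells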
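Cytotoxicity counter-line: IDH1KD HT-1080, 48 h, CellTiter-Glo. Curves classed by r2, magnitude and activity.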
IL-1B inflam inh = blocks inflammasome-driven IL-1 beta release; THP-1 LPS/ATP IL-1B secretion, AlphaLISA, 16 h; hits give low values; activity change, % at 57.5 µM; 4.7% of 360,000 active; in the data active means activity change below about -50%; inconclusive means mostly about -30% to -49%; further: on the % scale 0 is the no-effect control and ±100 the full control effect
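Secreted IL-1B measured by AlphaLISA bead assay after 16 h compound exposure of THP-1 cells; compounds (final up to 57.5 uM) added 1 h before LPS (250 ng/mL) and ATP (1.25 mM) stimulation; lower signal means less secretion.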
* = called active by the depositor; ? = inconclusive; nt = no result shown; [ ] = dose if it differs, or a comment. This is a sample that favours compounds with a hit; in the whole collection about 6.5% have one here. Unless noted, the call rests on the fitted dose curve; in most records, active means well fitted curve in the direction sought with a large enough effect; inconclusive means small, poorly fitted or top-dose-only effect, or another doubt; inactive means no such curve, though single readings can be large; an effect the other way counts as inactive or inconclusive.

SMILES	TGFb inhibitor	HepG2 tox	HT1080NT lethal	Giardia killer	HT1080 IDH1KD tx	IL-1B inflam inh
CCOc1cc(C(N)=O)cc(Cl)c1OCc1ccccc1	-19.6%	-34.7%	-6.6%	0.4	-3.2%	24.2
CCCn1c(NCc2c[nH]c3ccccc23)nc2ccccc21	-7.4%	-50.1%	-1.5%	10.5	-9.5%	-52.4*
Cc1cc(OCc2cc(C(=O)N(C)C3CCOCC3)no2)cc(C)c1Cl	-5.2%	-36.8%	-2.4%	4.9	-7.7%	-7.4
CCCC1=Nc2cc(C(=O)NC3CCCC3)ccc2Sc2ccc(C)cc21	0.794µM*	-0.8%	nt	nt	nt	nt
O=C(Nc1ccc2oc(-c3ccncc3)nc2c1)c1c(F)c(F)c(F)c(F)c1F	-5.9%	-29.8%	-1.3%	-9.5	-18.4%	?
COc1ccccc1CNC(=O)CC1C(=O)NCCN1C1Cc2ccccc2C1 (stereo unspecified)	0.1%	-11.3%	-0.7%	0.7	2.6%	1.2
COc1cc(C(CCN2CCCC(C)C2)c2c(OC)cc(OC)c3c2OC(=O)CC3c2ccc(N(C)C)cc2)cc(OC)c1OC (stereo unspecified)	?	-20.2%	-2.5%	?	-0.6%	-110.6*
COc1ccc(/C=N/NC(=O)CCC(=O)Nc2ccc(Br)cc2)c(OC)c1	?	-79.0%	?	9.0	?	-74.7*
Nc1c(C(=O)N/N=C/c2ccc(F)cc2)oc2nc(-c3ccccc3)cc(-c3ccco3)c12	43.9%	-52.5%	?	8.2	20.6µM*	nt
c1ccc(N=c2nc(-c3ccccc3)n(-c3ccccc3)s2)cc1	2.82µM*	-83.6%	nt	8.9	nt	nt
CC1(C)Cc2c(c(N3CCCC3)nc3sc4c(N5CCN(CCO)CC5)ncnc4c23)CO1	-12.2%	-31.4%	?	20.6	-5.3%	-61.1*
O=C(COC(=O)CC1CC2CCC1C2)Nc1cc([N+](=O)[O-])ccc1F (stereo unspecified)	0.3%	-3.6%	-4.7%	19.2	26.2%	-53.8*
O=C(CSc1nnc(CNC(=O)C23CC4CC(CC(C4)C2)C3)n1-c1ccc(F)cc1)Nc1ccc(F)cc1	?	-15.0%	-15.6%	9.1	-23.7%	13.2
CCN(CC(=O)Nc1c(F)cccc1F)C(=O)COc1cccc2c1OC(C)(C)C2	-4.4%	-1.0%	7.0%	22.3	-5.1%	11.0
C[C@H](CO)N1C[C@H](C)[C@@H](CN(C)S(=O)(=O)c2ccccc2)Oc2c(NC(=O)Nc3ccc4c(c3)OCO4)cccc2C1=O	-7.1%	0.9%	0.7%	16.5	-3.8%	-60.8*
CCOc1ccc(NS(=O)(=O)c2cc(NC(=O)c3ccc(C)cc3)ccc2Cl)cc1	?	-6.7%	2.31µM*	6.2	3.66µM*	-2.8
Cc1cc2c(ccc3[nH]onc32)n1	?	-93.7%	-12.6%	-0.8	-4.4%	-60.2*
Cc1nn(CC(=O)c2ccccc2Cl)c(C)c1[N+](=O)[O-]	-10.2%	-1.9%	-4.2%	-14.7	-8.7%	45.7
CCOc1ccc(NC(=O)CN2CCN(CC(=O)Nc3ccc(F)c(F)c3)CC2)cc1	-1.1%	-1.6%	-6.4%	6.7	-1.2%[9.24 µM]	-16.5
CCOc1c2ccc(C(=O)NCCCCc3ccccc3)cc2nn1CC	-1.8%	-37.4%	-0.9%	26.2	-3.1%	17.3
O=C(NCCn1cc(SCc2ccccc2)c2ccccc21)c1c(F)cccc1F	?	-15.5%	-18.0%	16.8	?	?
CCCOc1ccc(C(=O)Nc2cccc(NC(=O)c3cccc(Cl)c3)c2)cc1	-2.7%	1.6%	nt	nt	nt	nt
Cc1cccc(Nc2nc(N)c([N+](=O)[O-])c(N3CCCC(C)C3)n2)c1 (stereo unspecified)	?	-88.4%	?	3.4	?	-102.6*
O=C(c1cc(F)c(F)c(F)c1F)N1CCN(Cc2ccc3c(c2)OCO3)CC1	-16.0%	-25.8%	-1.4%	19.6	0.8%	-11.5
CCCCCn1c(N2CCC(Cc3ccccc3)CC2)nc2c1c(=O)[nH]c(=O)n2C	?	11.2µM*	20.6µM*	31.7	?	-86.7*
CCOCCCn1c(SCC(=O)Nc2ccc3[nH]c(=O)[nH]c3c2)nc2ccccc2c1=O	0.0%	4.3%	-9.7%	-12.4	1.0%	-54.0*
COc1cc2sc3ccc(-c4ccc5[nH]ccc5c4)cc3c(=O)c2cc1OC	-14.0%	-0.8%	12.3%	-7.4	-10.2%	-16.5
